Hits are enriched below; roughly 3.2% of the tested compounds scored in any of these assays.
A3G deaminase: APOBEC3G DNA deaminase inhibitors, primary screen, biochemical, fluorescence, single-stranded DNA substrate, uHTS; DNA dC->dU-editing enzyme APOBEC-3G (Homo sapiens), Q9HC16; recombinant A3G, ssDNA deamination FAM/TAMRA fluorescence; inhibition, % at 20 µM; 330,000 compounds, 0.28% hits; AID 493012, 2011;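 active = inhibition of at least 40% at 20 µM, with no more than 30% in the related APOBEC3A deaminase screen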
AHR activator: AHR activators, primary screen, cell-based, luminescence, luciferase reporter, human; Aryl hydrocarbon receptor (Homo sapiens), P35869; AHR-responsive luciferase reporter cells; activation, % at 5 µM; 320,000 compounds, 2.5% hits; AID 2796, 2010; in the data active = activation above about 47%
NTR1 ag: agonists of human NTR1, primary screen, imaging, U2OS cells, beta-arrestin-GFP, high content | Neurotensin receptor type 1 (Homo sapiens), P30989 | NTR1-U2OS beta-arrestin-GFP spot imaging, agonist mode | activation, % at 20 µM | 330,000 compounds, 0.17% hits;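 active = activation at or above 40% of the spot to cytoplasm intensity ratio, with at least 20 cells analyzed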
APOBEC3A inh: APOBEC3A ssDNA deaminase inhibitors, primary screen, selectivity assay for APOBEC3G inhibitor project, biochemical, FAM/TAMRA oligo cleavage fluorescence; 330,000 compounds, 0.41% hits; inhibition, % at 20 µM; recombinant A3A, FAM/TAMRA ssDNA deamination fluorescence; DNA dC->dU-editing enzyme APOBEC-3A (Homo sapiens), P31941; AID 493011, 2011;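 active = at least 40% inhibition at 20 µM here, with at most 30% in a related deaminase screen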
Target sequence (P31941 whole entry, looked up): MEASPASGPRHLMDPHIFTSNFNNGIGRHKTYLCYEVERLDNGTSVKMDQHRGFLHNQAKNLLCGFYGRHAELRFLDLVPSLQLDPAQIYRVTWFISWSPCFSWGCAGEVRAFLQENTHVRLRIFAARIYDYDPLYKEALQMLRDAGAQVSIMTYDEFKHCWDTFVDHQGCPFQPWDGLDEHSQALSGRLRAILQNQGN
A3A conf: APOBEC3A deaminase inhibitors, retest, confirmation, selectivity assay for APOBEC3G inhibitor project, biochemical, single concentration, fluorescence readout. 1,400 compounds, 63% hits. shares compounds with APOBEC3A inh. inhibition, % at 20 µM. recombinant A3A, ssDNA deaminase UDG fluorescence assay;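 active = inhibition reaching a set limit, 80% of the first screen's cutoff, at 20 µM in any replicate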
UDG ctr A3A: E. coli UDG inhibitors, confirmation, counter-screen for APOBEC3A inhibitor project, biochemical, single concentration, fluorescence, FAM/TAMRA oligo; shares compounds with APOBEC3A inh; UDG counterscreen, FAM/TAMRA uracil oligo fluorescence; inhibition, % at 20 µM; 1,000 tested, under 10 active; call rule not given here
Each line names hits and unclear results; the compound was inactive in the other large screens (follow-up assays come after a bar, where shown).

COc1ccccc1-c1nc2ccccc2nc1-c1ccccc1OC	none
Cc1ccc(Nc2c([N+](=O)[O-])c(=O)oc3ccccc23)cc1	none
NC(=O)NC(=O)COC(=O)CCSc1ccccc1	none
O=C(c1c(O)c2ccccc2oc1=O)C1CCC1	none
Cc1cc(OC(=O)c2ccccc2C(F)(F)F)c([N+](=O)[O-])c(=O)[nH]1	none
O=c1[nH]c(C2C3CC4CC(C3)CC2C4)nc2ccccc12 (configuration not stated)	APOBEC3A inh 49.0 | A3A conf inactive | UDG ctr A3A inactive
COc1cccc(OC)c1/C=C/C(=O)NC1CCCCC1	none
CCOC(=O)COc1cccc(C2NC(=O)c3ccccc3O2)c1 (configuration not stated)	none
COCCOC(=O)c1c(NC(=O)COC(=O)Cc2cccc(OC)c2)sc(C(N)=O)c1C	none
CCCc1c(C(=O)Nc2cc(C(C)(C)C)on2)cnn1-c1ccccc1	none
COc1cc2ccc3c(CCN(C)C)cc(OC)c(OC)c3c2cc1OC	APOBEC3A inh 54.8 | A3A conf inactive
CC(C)CN(C(=O)CCc1ccccc1Cl)c1c(N)n(Cc2ccccc2)c(=O)[nH]c1=O	none
COCCn1c(SCC(=O)N2CC(C)OC(C)C2)nc2c([nH]c3ccccc32)c1=O (configuration not stated)	none
O=C(NCc1ccco1)C1CCN(C(=O)c2ccc(Cl)cc2Cl)CC1	none
CC1=CC(C)C(C[N+]2(C)CCCCC2)C(C)C1 (configuration not stated)	APOBEC3A inh 57.7 | A3A conf 56.0 | UDG ctr A3A inactive
CCn1c(SCC(=O)N2CCN(c3ccc(Cl)cc3)CC2)nc2ccccc2c1=O	APOBEC3A inh 44 | A3A conf 66 | UDG ctr A3A inactive
CCC(C)c1ccc(S(=O)(=O)N2CCN(CC(O)COCC3CCCO3)CC2)cc1 (configuration not stated)	APOBEC3A inh 54.8 (no result: AHR activator) | A3A conf inactive | UDG ctr A3A inactive
COc1ccc(NC(=O)Cn2nnc(C(=O)Nc3ccc(F)c(Cl)c3)c2N)cc1	none
COc1ccc(/C=C/c2ccc3ccccc3[n+]2C)cc1OC	APOBEC3A inh 65.6 | A3A conf 80.9 | UDG ctr A3A inactive
O=[N+]([O-])c1ccc(C[n+]2cccc3ccccc32)cc1	APOBEC3A inh 43 | A3A conf 53 | UDG ctr A3A inactive
O=C(/C=C/c1ccccc1)OCCCCN=C1NS(=O)(=O)c2ccccc21	APOBEC3A inh 83.1 | A3A conf inactive
CCOC(=O)c1cnc(-c2ccccc2O)nc1Cl	none
CCc1cc2c(Sc3nc4ccccc4s3)ncnc2s1	none
COc1ccc(NC(C)=O)cc1NC(=O)c1ccc(Cl)cc1	none
O=C(COC(=O)c1ccc(F)c(S(=O)(=O)N2CCOCC2)c1)Nc1ccc2[nH]c(=O)[nH]c2c1	APOBEC3A inh 42.4 | A3A conf 41.5 | UDG ctr A3A inactive
CC1(C)Oc2ccc3ccc(=O)oc3c2-c2cn[nH]c21	APOBEC3A inh 59.2 | A3A conf 65.3 | UDG ctr A3A inactive
COc1ccc(OC)c(NC(=O)c2cccc(NC(=O)c3ccccc3C(=O)O)c2)c1	none
C[N+]1=C2CCCCCN2C(O)(c2ccccc2)C1 (configuration not stated)	APOBEC3A inh 69 | A3A conf 72 | UDG ctr A3A inactive
C[n+]1ccc(/C=C/c2c[nH]c3ccc(F)cc23)cc1	APOBEC3A inh 48.5 (no result: AHR activator) | A3A conf 44.8

Source: PubChem BioAssay (several laboratories)
